TWEAK Fn14 block: inhibitors of TWEAK-Fn14 interaction signaling. inhibition, % at 10 µM. TWEAK-stimulated Fn14 reporter cells, luciferase luminescence, 8 h. 360,000 tested, 2% active. AID 1159606; in the data active means inhibition above about 50%
EBV LMP1 NFkB: Epstein-Barr LMP1 NF-kappaB reporter inhibition | LMP1-induced NF-kappaB luciferase reporter cells, luminescence | inhibition, % at 12.5 µM | 350,000 tested, 0.69% active | AID 504558; in the data active means inhibition above about 41%;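 further: 0% = neutral control wells and 100% = reference inhibitor control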
EWS-Fli block: blocks EWS/Fli oncoprotein-driven transcription; AID 651661; inhibition, % at 12.6 µM; 350,000 tested, 0.67% active; A673 NR0B1-luciferase reporter, viability-normalised;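 active means mean inhibition of at least 50% after viability correction, with every replicate also passing that limit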;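 further: firefly luciferase signal divided by Alamar Blue viability fluorescence both relative to DMSO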
LGR2 antag: blocks bursicon-induced cAMP signaling via Drosophila LGR2 | inhibition, % at 9.99 µM | HEK293 LGR2, CRE-luciferase, bursicon-stimulated, 4 h | AID 720647 | 380,000 tested, 0.35% active;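 active means drop in luminescence signal, shown as inhibition above about 50% in the replicate tests, limit read from the data, passing the limit was not always enough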;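 further: agonist challenge used bursicon conditioned medium at about half maximal strength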
TROY NFkB inh: TROY signaling inhibition; Q293 LMP1-TROYcd NF-kB luciferase reporter, 4 h; inhibition, % at 10 µM; 360,000 tested, 0.98% active; AID 1347056;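 active means compounds whose plate-normalised and pattern-corrected inhibition of the luciferase reporter signal at the single screening dose is 50% or more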
* marks the source's active call; other numbers are inactive results; ? = inconclusive; . = no result shown. A selection: hits, their analogues and other compounds. The true share with any hit is near 2.5%.

SMILES | TWEAK Fn14 block | EBV LMP1 NFkB | EWS-Fli block | LGR2 antag | TROY NFkB inh
O=C(c1ccc(S(=O)(=O)Cc2ccccc2F)c([N+](=O)[O-])c1)N1CCCCCC1 | 37 | -3 | 28 | 32 | 28
COc1ccc(CC(=O)NCc2nn(-c3ccccc3)nc2C)cc1OC | 12 | -4 | 27 | 4 | 2
COCC(=O)N1CC2(CN(Cc3ccc(OC)cc3)C2)c2c([nH]c3cc(OC)ccc23)[C@@H]1CO | . | . | 1 | -7 | .
CCOc1ccc(N(C)S(=O)(=O)c2cc(-c3cc(C)no3)ccc2C(C)C)cc1 | -7 | 1 | 11 | 6 | -15
O=C(O)c1cccc(COc2ccc(CO)cc2Cl)c1 | 71* | 91* | 89* | 100* | -26
Cc1cnn(C(=O)Cn2nc(C(F)F)c(Br)c2C)c1 | 4 | -2 | -4 | -3 | 68*
CC(C)NC(=O)Nc1ccc2c(c1)CC(=O)N([C@@H](C)CO)C[C@H](C)[C@@H](CN(C)CC1CC1)O2 | . | . | . | -8 | .
Cc1ccc(S(=O)(=O)N(C)C[C@@H]2Oc3ccc(NC(=O)c4ccncc4)cc3CC(=O)N([C@@H](C)CO)C[C@@H]2C)cc1 | . | . | 1 | -9 | .
COc1ccc(C2=NO[C@@H]3C(=O)N(c4ccc5c(c4)OCCO5)C(=O)[C@H]23)cc1OC | 81* | 17 | . | . | 69*
CCc1ccccc1-n1ncc(C(=O)Nc2ccc(OC)cc2)c1C | -22 | 79* | -132 | -36 | -31
NC(=S)N/N=C/c1ccccc1OCCSc1ccc(Cl)cc1 | 61* | -21 | . | 30 | 20
CCOc1cc(C(=O)OC(C)C(=O)Nc2ncc(Cl)cc2Cl)ccc1OCC(=O)N1CCOCC1 (stereo not given) | -15 | 61* | 5 | 14 | -3
O=C(NC(=S)Nc1ccccc1N1CCCC1)c1ccc([N+](=O)[O-])cc1 | -3 | -4 | . | -28 | -4
O=C(O)C1CC=CCC1C(=O)Nc1ccc2c(c1)OCCO2 (stereo not given) | 79* | 3 | . | . | 59*
C[C@H]1CN([C@@H](C)CO)C(=O)c2cc(C#CC3CCCCC3)cnc2O[C@@H]1CN(C)C(=O)c1ccncc1 | . | . | -12 | -12 | .
Cc1ccc2[nH]cc(C(=O)CN3CCC4(CC3)OCCO4)c2c1 | 51* | -8 | . | . | -12
C[C@H](CO)N1C[C@H](C)[C@@H](CN(C)C(=O)c2ccccn2)Oc2cc(C#CC3CC3)ccc2S1(=O)=O | . | . | 0 | 17 | .
C[C@H]1CCCCO[C@H](CN(C)C(=O)c2ccccc2)[C@@H](C)CN([C@@H](C)CO)C(=O)c2cc(NC(=O)Nc3ccc(F)cc3)ccc2O1 | . | . | -3 | -9 | .
COc1ccc(CN(C)C[C@H]2OCCCC[C@H](C)Oc3ccc(NC(=O)Nc4ccc(C(F)(F)F)cc4)cc3C(=O)N([C@@H](C)CO)C[C@@H]2C)cc1 | . | . | 71* | . | .
COc1ccccc1-c1cnc2c(c1)C(=O)N([C@@H](C)CO)C[C@@H](C)[C@H](CN(C)Cc1ccncc1)O2 | . | . | -8 | -10 | .
COc1cccc(C(=O)Nc2ccc3ccccc3c2)c1 | 63* | -4 | 13 | ? | 17
Cc1csc(SCC(=O)c2c(N)n(CC(C)C)c(=O)n(C)c2=O)n1 | 52* | 10 | . | -5 | 21
CCc1cc2c(COC(=O)c3cc(S(=O)(=O)N4CCOCC4)ccc3F)cc(=O)oc2cc1O | 9 | 4 | 45 | 59* | 45
COc1ccc(-n2ncc3c(NCc4cccnc4)ncnc32)cc1 | 0 | -27 | -52 | -68 | -62
CN(C)c1cccc2c(S(=O)(=O)Nc3ccccn3)cccc12 | 84* | -19 | . | . | 62*
C[C@@H]1CCCCO[C@H](CN(C)C(=O)C2CCCCC2)[C@@H](C)CN([C@@H](C)CO)C(=O)c2cc(NC(=O)Nc3cccc4ccccc34)ccc2O1 | . | . | 10 | -4 | .
CSc1ncccc1C(=O)OCC(=O)c1cc(C)n(C)c1C | 1 | -23 | -80 | . | -72
Cc1cc(C)c2c(N)c(C(=O)Nc3nccs3)sc2n1 | 66* | 3 | . | . | -11
CSc1ccc(S(=O)(=O)N2c3ccccc3CC2C)cc1 (stereo not given) | 27 | -16 | 51* | 12 | -1
CCC(=O)N(C)C[C@H]1Oc2ncc(-c3ccc(C#N)cc3)cc2C(=O)N([C@@H](C)CO)C[C@@H]1C | . | . | -10 | 11 | .
